# Data taken from PubChem BioAssay (Tox21).
# A number with no mark means an inactive call. The source made the active and inactive calls. The call rests on the fitted dose curve; in most records, active means well fitted curve in the direction sought with a large enough effect in the repeat runs; inconclusive means weak or mixed curves; inactive means flat fitted curve, though single readings scatter.
# Experiment: qHTS assay to test for compound auto fluorescence at 590 nm (red) in HepG2 cells (AID 720674)
# Conditions: HepG2 autofluorescence, red 540/590 nm, 1 h; series mostly up to 91.3 µM; fluorescence, relative to Rose Bengal: at the top concentration
# Excerpt: U.S. Tox21 Program National Center for Advancing Translational Sciences [NCATS] NIH Chemical Genomics Center [NCGC] U.S. Environmental Protection Agency [EPA] National Institutes of Environmental Health Sciences [NIEHS] National Toxicology Program [NTP] U.S. Food and Drug Administration [FDA] Tox21 Assay Overview: Compound auto fluorescence often interferes with screening of the compound library against various biological targets and signaling pathways. Some of these compounds may have fluorophoric properties. Such properties may interfere with the assay outputs resulting in false positives and/or negatives. To decrease such complications and ensure the compound activities are relevant in terms of biological response, the Tox21 10K compound library was screened for auto fluorescence. From the fluorophores used as reporter signals in our screening assays, the auto fluorescence equivalencies of compounds against three fluorophores have been evaluated: Triamterene, Fluorescein and Rose Bengal sodium for blue, green and red fluorescence, respectively. The fluorescence intensities were measured using Excitation/Emission wavelengths at 405/460nm, 485/535nm and 540/590nm for blue, green and red labels, respectively. This assay includes the red fluorescence data.
# Tox21 Assay Protocol Summary: 2,000 HepG2 cells in 5 uL of culture medium (MEM containing 10% FBS) per well were dispensed into black wall/clear bottom 1536-well plates using a Multidrop Combi Dispenser (ThermoFisher Scientific, Waltham, MA). The assay plates were incubated overnight at 37 C to allow cell attachment to the well bottom, followed by the transfer of 23 nL compound or DMSO vehicle by a pintool work station (Kalypsys , San Diego, CA). After the assay plates were incubated for 1 hr at 37 C and 5% CO2, fluorescence intensities in the assay plates were measured by an Envision (PerkinElmer, Shelton, CT) plate reader using three labels for measuring blue, green and red fluorescence at […] 460, 535 and 590 nm respectively.
# On the % scale 0 is the no-effect control and ±100 the full control effect.
Compound,"fluorescence, relative to Rose Bengal",Potency
Cc1oc(-c2ccccc2)nc1CCOc1ccc(C[C@H](Nc2ccccc2C(=O)c2ccccc2)C(=O)O)cc1,0.026%,
Cc1ccc2ccc3cccc4ccc1c2c34,0.0088%,
CN(C)c1ccc(N=Nc2ccccc2C(=O)O)cc1,-0.0067%,
NC(=O)c1ccccc1N,0.214%,
CN(Cc1cc(Br)cc(Br)c1N)C1CCCCC1,-0.231% [at 46 µM],
O=C(Oc1ccccc1)c1cccc(C(=O)Oc2ccccc2)c1,0.527% [at 95.7 µM],
NC1(c2ccc(-c3nc4ccn5c(=O)[nH]nc5c4cc3-c3ccccc3)cc2)CCC1,0.0926% [at 46 µM],
Cc1cccc(C)c1NC(=O)CN1CCN(CCCC(c2ccc(F)cc2)c2ccc(F)cc2)CC1,-0.479% [at 18.6 µM],
CCCSS/C(CCO)=C(\C)N(C=O)Cc1cnc(C)nc1N,-0.443% [at 46 µM],
CO[C@H]1C=CO[C@@]2(C)Oc3c(C)c(O)c4c(O)c(cc(O)c4c3C2=O)NC(=O)/C(C)=C\C=C/[C@H](C)[C@H](O)[C@@H](C)[C@@H](O)[C@@H](C)[C@H](OC(C)=O)[C@@H]1C,,inactive
C=C(C)C(=O)OCCC[Si](Cl)(Cl)Cl,0.0051%,
CCOC(=O)COc1ccc(C)cc1,0.0141%,
Clc1ccc(C(Cn2ccnc2)OCc2ccsc2Cl)c(Cl)c1 (stereo not given),-0.851% [at 46 µM],
O=C(NO)c1ccccc1,-0.303%,
Cc1cn[nH]c1,-0.0732% [at 46 µM],
CCCCCCCCCCCCN(CCO)CCO,0.12%,
CCN=C1C=CC(=C(c2ccc(N(CC)CC)cc2)c2ccc(N(CC)CC)cc2)c2ccccc21,-0.568%,
CC(COC(=O)c1ccccc1)OC(=O)c1ccccc1 (stereo not given),-0.0224%,
C[n+]1c2cc(N)ccc2cc2ccc(N)cc21 (tested in a mixture with another compound),-0.636% [at 46 µM],
Cc1ccc(N)cc1O,-0.568%,

Compound,"fluorescence, relative to Rose Bengal",Potency
CCN(CC)c1ccc(N)cc1,2.43% [at 95.7 µM],
C[C@@H]1CC[C@H]2C(C)(C)[C@H]3C[C@@]12CC[C@@]3(C)O,-0.0313%,
CCO[Si](CCCSSSSCCC[Si](OCC)(OCC)OCC)(OCC)OCC,0.0548%,
C[C@H]1O[C@@H](O[C@H]2[C@@H](O)C[C@H](O[C@H]3[C@@H](O)C[C@H](O[C@H]4CC[C@@]5(C)[C@H](CC[C@@H]6[C@@H]5C[C@@H](O)[C@]5(C)[C@@H](C7=CC(=O)OC7)CC[C@]65O)C4)O[C@@H]3C)O[C@@H]2C)C[C@H](O)[C@@H]1O,,inactive
O=Cc1ccc(F)cc1,-0.334%,
O=C(O)c1cccc(Cl)n1,-0.313%,
CCCCOc1ccc(C(=O)CCN2CCCCC2)cc1,0.0479% [at 18.6 µM],
COC(=O)NCCC[Si](OC)(OC)OC,0.114%,
CCC(C)(C)c1cc(O)c(C(C)(C)CC)cc1O,0.0385%,
C/C=C/C=N/NC(=O)c1ccncc1,0.0729% [at 46 µM],
COc1cc(C(=O)NS(=O)(=O)c2ccccc2C)ccc1Cc1cn(C)c2ccc(NC(=O)OC3CCCC3)cc12,0.101% [at 46 µM],
COC(=O)CC#N,-0.147% [at 95.7 µM],
Oc1c(Br)cc(Br)c2cccnc12,-0.582% [at 46 µM],
CNCC[C@H](Oc1cccc2ccccc12)c1cccs1,-0.203% [at 46 µM],
CCN1CCN(c2cc(-c3ccc(F)cc3)c3c(n2)CCCCCC3)CC1,-0.631% [at 46 µM],
CCN(CC)CCNc1ccc(CO)c2sc3ccccc3c(=O)c12,-0.814% [at 46 µM],
CC(C)c1ccc(O)c(C(C)C)c1,-0.762%,
CCCCCCCCCCCCCC[n+]1ccccc1,-0.453%,
Clc1ccc(C(c2ccccc2Cl)C(Cl)Cl)cc1 (stereo not given),,inactive
O=C(O)CCn1c2c(c3ccccc31)C[C@H](NS(=O)(=O)c1ccc(F)cc1)CC2,0.0024% [at 46 µM],
